B2AR arrestin = beta2AR (human) beta-arrestin recruitment activity. beta-arrestin recruitment to beta2AR, cell-based reporter. Potency, µM (series often up to 46.1 µM), without a hit: at the top dose activation, actives largely listed as activators. 0.02% of 330,000 active. AID 492947;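 further: potency means the concentration at half of the fitted maximal effect; 0% = DMSO controls and full agonism = EC100 isoproterenol or metaproterenol; nearly all actives have a fitted effect of over 65% in size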
ELG1 repair inh = blocks ELG1-dependent DNA repair in HEK293T cells | HEK293T ELG1-luciferase reporter, luminescence, 16 h; DNA damage induced by 5-fluorouridine | Potency, µM (series often up to 46.1 µM), inactives show top-dose activity change, negative = inhibition, most hits filed as inhibitors | 2.3% of 330,000 active; further: potency means the concentration at half of the fitted maximal effect; nearly all actives have a fitted effect of over 55% in size
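In this reporter screen, reduction of luminescence relative to DMSO vehicle indicated activity. Compounds and 5-fluorouridine were added together to 2,000 cells per well, incubated for 16 hr at 37 °C, then developed with ONE-Glo.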
VP16 counter = counter-screen for ROR gamma inhibitors: Gal4-VP16 reporter; Potency, µM (highest dose often 53.6 µM), without a hit: at the top dose activity, negative = inhibition, usual class: inhibitors; Drosophila S2 Gal4-VP16 UAS-luciferase, luminescence, 20 h; AID 2546; 3.5% of 310,000 active;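 further: Gal4-VP16 expression switched on by copper sulfate through the metallothionein promoter; potency means the concentration at half of the fitted maximal effect; nearly all actives have a fitted effect of over 50% in size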
RORg inh = ROR gamma (mouse) transcription inhibition; Drosophila S2 Gal4-RORgamma UAS-luciferase reporter, 20 h; Potency, µM (titrated, usually from 53.6 µM), for inactives: at the highest dose activity change, negative = inhibition, most hits filed as inhibitors; 5.4% of 310,000 active; AID 2551; further: potency means the concentration at half of the fitted maximal effect; nearly all actives have a fitted effect of over 60% in size
Target sequence (P51450 whole entry, looked up, the tested form may be a part): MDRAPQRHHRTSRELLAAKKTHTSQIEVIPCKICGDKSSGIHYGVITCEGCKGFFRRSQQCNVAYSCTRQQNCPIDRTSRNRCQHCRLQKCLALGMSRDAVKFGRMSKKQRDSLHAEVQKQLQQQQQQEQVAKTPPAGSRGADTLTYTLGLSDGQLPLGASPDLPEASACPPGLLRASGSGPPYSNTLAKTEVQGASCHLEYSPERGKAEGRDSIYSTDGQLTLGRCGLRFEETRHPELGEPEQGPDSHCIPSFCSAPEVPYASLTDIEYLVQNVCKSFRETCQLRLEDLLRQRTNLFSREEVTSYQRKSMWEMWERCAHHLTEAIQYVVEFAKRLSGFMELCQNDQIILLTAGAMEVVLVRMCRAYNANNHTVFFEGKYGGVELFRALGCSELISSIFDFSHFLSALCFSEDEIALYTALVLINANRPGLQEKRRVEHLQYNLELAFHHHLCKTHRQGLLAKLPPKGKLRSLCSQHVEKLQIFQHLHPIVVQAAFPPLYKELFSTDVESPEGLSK
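Stable Schneider cell line, Gal4 DNA-binding domain fused to ROR gamma, UAS-luciferase. Cmpd 1 hr RT → CuSO4 700 uM final → 20 hr RT → luciferase reagent 10 min → luminescence.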
TSHR antag = antagonists of human thyroid stimulating hormone receptor | 0.2% of 330,000 active | AID 504810 | TSHR-expressing cells, TSH-stimulated cAMP HTRF, 2 h; stronger effect = lower value | activity change, negative = inhibition, % at 11.5 µM;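 active means activity change below a set negative limit, meaning inhibition stronger than a set level, cut at about -70% in these data; inconclusive means activity change between two set negative limits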
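TSHR-expressing cells, 200/well, pre-treated with compound, then stimulated with EC80 TSH (4nM final) for 2 hours at 37 deg C. cAMP measured by competitive HTRF: anti-cAMP cryptate antibody in lysis buffer plus cAMP-d2, read after 30 minutes at room temperature.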
* marks the source's active call; other numbers are inactive results; ? = inconclusive; / = no result given; ! = not active in a repeat; [ ] = another dose, or the depositor's remark. An excerpt weighted towards active compounds, which were near 7.5% of everything screened. Unless noted, the call rests on the fitted dose curve; in most records, active means well fitted curve in the direction sought with a large enough effect; inconclusive means small, poorly fitted or top-dose-only effect, or another doubt; inactive means no such curve, though single readings can be large; an effect the other way counts as inactive or inconclusive. Unless noted, on the % scale 0 is the no-effect control and ±100 the full control effect.

SMILES	B2AR arrestin	ELG1 repair inh	VP16 counter	RORg inh	TSHR antag
O=C(Cc1ccccc1F)Nc1cc(S(=O)(=O)N2CCOCC2)ccc1N1CCCC1	-0.9%	6.5%	/	/	-5.3
C=CCn1c(=S)[nH]c2ccc(Br)cc2c1=O	0.2%	?	3.16µM*	2.82µM*	6.1
CCOC(=O)C1=C(c2ccccc2)c2cc(OC)ccc2OC1C(=O)OCC (centres undefined)	/	/	-4.0%	-16.1%	/
CC(C)(C)c1n[nH]c2c1CCCC2	-0.3%	4.0%	-21.4%	11.2µM*	15.3
O=C(c1csnn1)N1CCC[C@@]2(CCN(C(c3ccccc3)c3ccccc3)C2)C1	/	/	28.8%	0.0%	/
O=C(NNC(=S)Nc1ccc(Cl)cc1)c1ccccc1OC(F)F	3.4%	23.1µM*	?	-38.8%	-4.1
O=c1cc(-c2cccc(O)c2O)oc2ccccc12	/	/	-14.8%	-36.3%	/
O=[N+]([O-])c1ccc(/C=N/NC(=S)Nc2ccccc2F)o1	1.0%	?	7.94µM*	7.08µM*	-11.7
Nc1c(N2CCN(c3ccccc3)CC2)c2ccccc2oc1=O	0.4%	18.4µM*	-9.2%	9.4%	-11.4
C=CCN=C1S/C(=C/c2cccc([N+](=O)[O-])c2)C(=O)N1CC=C	-0.3%	?	13.7%	3.6%	-9.8
NC(=O)[C@@H]1CSSCCC(=O)N[C@@H](CCCCN=C(N)N)C(=O)NCC(=O)N[C@@H](CC(=O)O)C(=O)N[C@@H](Cc2c[nH]c3ccccc23)C(=O)N2CCC[C@H]2C(=O)N1	/	/	1.6%	22.0%	/
CCc1ccc2c(c1)/C(=C/C(=O)c1cccs1)C(=O)N2	-2.9%	26.5%	10µM*	5.62µM*	-31.1
CCN(CC)c1ccc(-n2c(C)c(C(C)=O)c(C(C)=O)c2C)cc1	0.5%	10.3µM*	5.0%	40.8%	-16.9
CC(C)Nc1cc(C(F)(F)F)nc(-c2ccccn2)n1	0.4%	-4.1%	6.31µM*	1µM*	-14.2
CCn1c(=O)c(C(=O)Nc2nc3ccccc3[nH]2)c(O)c2ccccc21	0.0%	1.2%	8.91µM*	11.2µM*	?
C/C(=N\NC(=O)C1(C)CC1(Br)Br)c1cccc(NC(=O)c2ccc(C)o2)c1 (centres undefined)	-0.8%	7.3µM*	?	?	-27.9
C/C(=N\NC(=O)c1ccc(CN2CCc3ccccc3C2)cc1)c1ccccc1O	4.2%	3.26µM*	2.51µM*	0.891µM*	-36.3
C=CCNC(=S)N/N=C/c1cn(-c2ccccc2)nc1-c1ccc(OC)cc1	-0.4%	9.0%	1.26µM*	0.708µM*	-11.8
COc1ccc(-n2c(-c3ccco3)n[nH]c2=S)cc1	-0.3%	-0.3%	?	10.4%[10 µM]	5.9
O=C(N/N=C/c1ccc[nH]1)c1ccc2c(c1)OCO2	0.0%	?	-27.2%	?	-4.5
COC(=O)NNC(=O)c1ccc(Cl)cc1Cl	0.0%	4.1%	-0.2%	-6.7%	7.6
O=C(C1CCN(c2nnc(N3CCCC3=O)s2)CC1)N1CCN(Cc2ccc3c(c2)OCO3)CC1	-0.5%	13µM*	4.5%	19.0%	7.3
COC(=O)Cc1ccc(NC(=S)NCCSc2ccc(C)cc2)cc1	-0.9%	0.0%	0.7%[10 µM]	?	-2.4
COc1cc2c(cc1OC)C1O[C@](CCCCN3C(=O)c4ccccc4C3=O)(C2)OC2=C1C(=O)CCC2	-0.1%[9.22 µM]	/	-7.5%[10 µM]	13.8%[10 µM]	/
COc1ccc(S(=O)(=O)N2CCCCC2)cc1NC(=S)Nc1cccc(Cl)c1C	5.0%	-18.8%	?	11.2µM*	-1.7
SMILES	B2AR arrestin	ELG1 repair inh	VP16 counter	RORg inh	TSHR antag
Cc1nc2ccccn2c1C(=O)N/N=C/c1ccccc1Cl	-0.7%	-10.2%	-4.6%	-34.1%	-2.2
Nc1cc2sc(-c3ccc(C(=O)O)cc3)nc2cc1Cl	-0.5%	?	11.2µM*	10µM*	-2.8
Cc1sc2nc[nH]c(=O)c2c1-c1ccc(Cl)cc1	0.1%	-9.0%	-8.2%	38.7%	16.0
CC(=O)Oc1cc(OC(C)=O)c2c(c1)OC(c1ccc(OC(C)=O)c(OC(C)=O)c1)C(OC(C)=O)C2 (centres undefined)	/	/	15.8µM*!	0.3%	/
O=C(C#Cc1ccccc1)c1ccco1	-0.3%	?	3.16µM*	2.82µM*	?
O=C(/C=C/c1cccc([N+](=O)[O-])c1)n1cnc2ccccc21	0.3%	-2.1%	-7.2%	11.2µM*	4.6
CC12C=C(/C=C/c3ccc(Br)cc3)C(C)(C1)C(c1ccc(Br)cc1)CC2=O (centres undefined)	/	/	10.7%[10 µM]	-0.4%[10 µM]	/
Oc1c(Cl)cc(Cl)cc1/C=N/c1nccs1	-0.1%	-21.1%	?	12.6µM*	7.7
COCC(=O)N/N=C\c1cccc(OC)c1OC/C=C/c1ccccc1	-0.3%	?	?	12.6µM*	10.0
COc1ccccc1CCc1nnc(CCC(=O)N(C)Cc2cccc3cnccc23)o1	-1.3%	?	6.6%	5.7%	1.3
CC(=O)OC1CC2C(C)(C)C(=O)C3OC3[C@]2(C)C2CC[C@@]3(C)C(c4ccoc4)OC(=O)C4OC43[C@]12C (some centres undefined)	/	/	?	30.1%	/
CC1(C)Cc2c(sc(N)c2C#N)C(C)(C)N1	0.4%	17.9%	-9.8%	-1.6%	6.4
N#Cc1ccc(CN2CCCC3(CCN(C(=O)c4csnn4)CC3)C2)cc1	/	/	-14.2%	4.0%	/
Cc1cccc(NC(=S)/N=C(\N)Nc2nc(C)c3cc(C)ccc3n2)c1	0.8%	-18.4%	4.47µM*	7.08µM*	-2.0
O=C(NC(=S)Nc1ccc(N2CCCCC2)cc1)c1cccs1	0.2%	?	5.01µM*	3.16µM*	-10.9
CCOc1ccc2nc(NC(=S)N(C)C)sc2c1	?	?	1.78µM*	1µM*	-6.2
Cc1ccc(Cl)cc1NC1=C/C(=N\S(=O)(=O)c2cccs2)c2ccccc2C1=O	-3.4%	5.17µM*	5.01µM*	-91.7%	-76.2*
COc1ccc(N(C)S(=O)(=O)c2cccc(C(=O)Nc3ccc4c(c3)OCCO4)c2)cc1	-0.2%	?	0.2%	1.8%	1.8
O=C(CCS(=O)(=O)c1ccc(Cl)cc1)Nc1nc(-c2cccnc2)cs1	-0.8%	?	-13.2%	-7.5%	-2.3
O=C1c2ccccc2C(=O)N1CCCCN(C(=O)c1ccc(Cl)s1)c1ccc(Cl)cc1	2.5%	-19.0%	5.01µM*	8.91µM*	3.5
CS(=O)(=O)N1CCN(C(=O)c2cc(-c3ccccc3)nc3ccccc23)CC1	-0.1%	-3.7%	-0.8%	-9.4%	-9.6
